This is an account of results in PubChem BioAssay.

Structures are written as SMILES. “And” between values parts separate entries of the source, which are not always exact repeats. Identical values can stand only once. The source made the active and inactive calls.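 How the source made its calls, unless noted: active means compounds whose cell count with miR-34 switched on is under 0.7 times the count with it off; inactive means the rest.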

A short description of assay [1]: Wnt pathway potentiators raising nuclear beta-catenin – imaging, WNT3A-conditioned medium, mouse C2C12, NPC library, primary screen (AID 1117326; in the data active means nuclear beta-catenin stimulation mostly above about 4.2%, no sharp cut-off; inactive means mostly below about 10%). The conditions noted are these: stronger effect = higher value.
The nature of assay [2]: stimulators of insulin release from INS-1E, primary screen, cell-based, 5 mM glucose, NPC library (AID 1117329;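 active means compound raises insulin release from rat beta cells at 5 mM glucose, no numeric limit stated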). The conditions noted are these: rat INS-1E insulin secretion, at 10 µM, stronger effect = higher value.
A short description of assay [3]: growth inhibition of GSK3B-pretreated HCT116 cells – cell-based, CellTiter-Glo, 0.2 to 20 µM (AID 1117336;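 active means compounds lowering colon cancer cell viability after pretreatment blocking the GSK3B kinase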). The conditions noted are these: HCT116 viability after GSK3B inhibitor, at 20 µM, stronger effect = higher value.
The nature of assay [4]: inhibition of endothelial tube formation, primary screen, imaging, VEGF stimulated, CD31 staining, tube area, NPC library (AID 1117340;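 active means compound that reduces growth-factor-driven endothelial tube area in a mixed cell culture, no cutoff stated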). The conditions noted are these: VEGF-stimulated ADSC/ECFC co-culture, at 10 µM, stronger effect = higher value.
A short description of assay [5]: GLP1 release stimulators, primary, NCI-H716, NPC library (AID 1117341;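 active means compound raises GLP1 secretion from the human gut endocrine cells, with no numeric limit stated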). The conditions noted are these: NCI-H716 cells, at 10 µM, stronger effect = higher value.
Assay [6] can be described thus: HCT116 colon cancer cell growth inhibition, primary screen, CellTiter-Glo luminescence, NPC library (AID 1117342;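 active means compounds that lower survival of HCT116 colon cancer cells in the luminescence readout, no numeric limit stated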). The conditions noted are these: at 20 µM (top of the series). (ATP-based viability assays read luminescence as a measure of living cells.)
A short description of assay [7]: reduced SW480 viability measured with CellTiter-Glo, NPC library, primary (AID 1117343;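 active means compounds that lower viability of the colon cancer cells in the luminescence readout, with no numeric limit stated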). The conditions noted are these: CellTiter-Glo luminescence; at 20 µM (top of the series).
Assay [8] is described as follows: NPC library primary testing for decreased DLD-1 cell viability via CellTiter-Glo (AID 1117346;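 active means compounds that lower survival of DLD-1 colon cancer cells in the luminescence readout, no cutoff given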). The conditions noted are these: DLD-1 viability, CellTiter-Glo luminescence; at 20 µM (top of the series).
Assay [9] has as its target 6-phosphogluconate dehydrogenase, decarboxylating (Homo sapiens) (UniProt P52209). As to the kind of experiment: inhibition of human phosphogluconate dehydrogenase – biochemical, recombinant enzyme, NADPH absorbance, primary screen (AID 1159550;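 active means at least 20% inhibition of 6-phosphogluconate dehydrogenase activity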). The conditions noted are these: recombinant 6PGD, NADPH absorbance 341 nm; at 10 µM; stronger effect = higher value.
Assay [10] can be described thus: EMT-state selective cytotoxicity in co-culture – imaging, PC-3E GFP, TEM4-18 mCherry, primary screen (AID 1345086;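 active means compounds killing one labelled cell type while sparing the other, by normalised counts and ratio limits, not self-fluorescent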;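 on all read-outs here: cells exposed to compound for 72 h before imaging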;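 on red/green cell ratio (normalised): normalised mesenchymal count divided by normalised epithelial count so high means epithelial killing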). The conditions noted are these: PC-3E GFP / TEM4-18 mCherry co-culture, imaging cell counts, at 1 µM; for red/green cell ratio (normalised): actives lie on both sides.
In assay [11] the test system is Aerobactin synthetase IucA (Klebsiella pneumoniae hvKP1). As to the kind of experiment: IucA enzyme inhibition, primary screen, biochemical, Spectrum library (AID 1346200; call rule not given here;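 further: 100% = wells without compound and 0% = wells lacking enzyme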). Particulars: malachite green pyrophosphate, A620, at 8 µM, stronger effect = lower value.
Assay [12] in a line: viability loss with induced miR-34 in A549 – imaging, A549 dox-inducible miR-34, nuclei and caspase counts, primary screen (AID 1347080). Particulars: A549 miR-34 inducible, Hoechst nuclei count, 48 h.
The target in assay [13] is NAD(+) hydrolase SARM1 (Homo sapiens) (UniProt Q6SZW1). As to the kind of experiment: blocking NAD cleavage by SARM1 SAM-TIR – cell lysate, NAD-Glo luminescence (AID 1508614;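 active means compound whose remaining NAD level is above about 45 nM, limit read from the data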). Particulars: SAM-TIR HEK293T lysate NADase, at 1 µM, stronger effect = higher value.
NAD(+) hydrolase SARM1 (Homo sapiens), sequence (Q6SZW1 whole entry, looked up): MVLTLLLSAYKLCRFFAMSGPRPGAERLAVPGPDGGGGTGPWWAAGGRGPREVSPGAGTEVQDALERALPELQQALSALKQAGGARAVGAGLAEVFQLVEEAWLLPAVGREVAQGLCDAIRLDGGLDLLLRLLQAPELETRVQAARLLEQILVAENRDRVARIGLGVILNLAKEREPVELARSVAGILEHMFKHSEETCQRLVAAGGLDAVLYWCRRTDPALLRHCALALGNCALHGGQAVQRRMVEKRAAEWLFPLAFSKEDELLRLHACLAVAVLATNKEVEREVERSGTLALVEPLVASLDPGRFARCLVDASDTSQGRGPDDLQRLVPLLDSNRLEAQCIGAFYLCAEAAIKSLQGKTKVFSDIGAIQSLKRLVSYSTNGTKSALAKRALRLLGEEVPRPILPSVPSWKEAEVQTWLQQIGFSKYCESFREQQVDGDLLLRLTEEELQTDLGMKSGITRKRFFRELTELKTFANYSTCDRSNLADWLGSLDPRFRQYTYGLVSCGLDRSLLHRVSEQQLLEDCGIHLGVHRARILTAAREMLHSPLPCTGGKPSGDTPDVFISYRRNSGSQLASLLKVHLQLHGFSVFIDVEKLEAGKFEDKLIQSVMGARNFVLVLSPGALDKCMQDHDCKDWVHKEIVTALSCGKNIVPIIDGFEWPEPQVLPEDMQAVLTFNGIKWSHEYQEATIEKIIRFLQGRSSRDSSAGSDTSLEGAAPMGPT
A short description of assay [14]: yeast 75Q aggregation reduction – 75Q-TubU reporter (AID 1593). Particulars: Yeast 75Q polyglutamine aggregation reporter.
The nature of assay [15]: blockers of cytochrome c efflux from mitochondria – biochemical, purified mitochondria (AID 1603).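 Further: mouse liver mitochondria challenged with calcium chloride; signal normalized to the plate average as 100%.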 Particulars: stronger effect = lower value.
A short description of assay [16]: polyglutamine aggregate formation blockers (AID 1604). Particulars: polyglutamine-induced protein aggregation inhibition assay; stronger effect = higher value; tested at 2.5 µM.
A short description of assay [17]: P. berghei load reduction in hepatocytes – cell-based, HepG2, luciferase luminescence, HepG2 viability, primary screen (AID 624349; in the data active means parasite load remaining mostly below about 12%, no sharp cut-off; inactive means mostly above about 10%;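 further: 100% = mean of DMSO negative control wells on the same plate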). Particulars: P. berghei liver stage in HepG2, luciferase luminescence, concentration not given here; parasite load remaining: stronger effect = lower value; viability: measured here: HepG2 viability without parasites.
Assay [18] in a line: MELAS cybrid and Rieske KO viability enhancers – cell-based, MELAS cybrids, Rieske KO mouse fibroblasts, CellTiter-Glo, primary screen (AID 1508586;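 active means mean z-score across replicates of 1.96 or higher in either the MELAS or the Rieske mutant cell line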;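 further: z relative to plate mean and SD of compound and empty wells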). The conditions noted are these: low glucose.
Assay [19] deals with Mitogen-activated protein kinase 7 (Homo sapiens) (UniProt Q13164). As to the kind of experiment: Gal4-ERK5 driven luciferase induction – cell-based, HTS, primary screen (AID 1508626;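 active means luciferase signal above three times the same-plate solvent-only control wells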;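 further: luciferase driven by Gal4-ERK5 fusion binding five Gal4 sites before minimal TATA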). Particulars: HeLa Gal4-ERK5 transactivation, 18 h, at 5 µM, stronger effect = higher value.
Mitogen-activated protein kinase 7 (Homo sapiens), sequence (Q13164 whole entry, looked up, the tested form may be a part): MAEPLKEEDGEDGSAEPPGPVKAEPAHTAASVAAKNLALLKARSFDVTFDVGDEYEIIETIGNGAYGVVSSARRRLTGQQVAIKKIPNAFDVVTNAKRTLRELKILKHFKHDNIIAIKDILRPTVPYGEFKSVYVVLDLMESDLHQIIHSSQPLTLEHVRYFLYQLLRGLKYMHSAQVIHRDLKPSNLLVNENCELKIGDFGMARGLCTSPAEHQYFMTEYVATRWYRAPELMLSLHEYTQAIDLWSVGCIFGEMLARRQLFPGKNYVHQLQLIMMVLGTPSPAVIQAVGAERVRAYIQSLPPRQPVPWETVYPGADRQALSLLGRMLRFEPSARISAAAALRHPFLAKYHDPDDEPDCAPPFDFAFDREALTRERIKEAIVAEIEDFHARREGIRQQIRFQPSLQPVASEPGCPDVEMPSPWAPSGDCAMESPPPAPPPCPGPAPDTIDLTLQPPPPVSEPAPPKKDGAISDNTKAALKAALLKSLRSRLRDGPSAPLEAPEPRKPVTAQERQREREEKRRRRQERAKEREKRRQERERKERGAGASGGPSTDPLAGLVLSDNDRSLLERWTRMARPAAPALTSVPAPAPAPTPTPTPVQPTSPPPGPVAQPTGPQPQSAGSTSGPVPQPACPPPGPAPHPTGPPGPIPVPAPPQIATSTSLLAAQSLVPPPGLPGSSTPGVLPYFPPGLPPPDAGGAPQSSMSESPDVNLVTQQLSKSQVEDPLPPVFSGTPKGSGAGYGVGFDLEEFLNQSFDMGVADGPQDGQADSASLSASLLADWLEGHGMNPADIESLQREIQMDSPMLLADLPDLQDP
The nature of assay [20]: galactose survival enhancers in mitochondrial complex I cybrids – cell-based, galactose medium, ATP luminescence, primary screen (AID 1645843;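 active means z-score of at least 1.8 in each of two replicates, scored against plate mean and spread of sample wells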;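 further: positive z means more ATP and so rescue of galactose-driven cybrid death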). Particulars: complex I mutant cybrid cells, 72 h, stronger effect = higher value.
Setting [21] is: measured here: epithelial PC-3E GFP cell survival.
[22] abbreviates: measured here: mesenchymal TEM4-18 mCherry cell survival.
[23] abbreviates: measured here: relative caspase fold change +Dox/-Dox.
[24] abbreviates: measured here: total cells with miR-34 induction, stronger effect = lower value.
Where [25] appears, read: measured here: total cells without miR-34 induction.
Where [26] appears, read: MELAS cybrid survival, CellTiter-Glo 48 h, stronger effect = higher value.
Setting [27] is: Rieske KO mouse fibroblast survival, CellTiter-Glo 72 h.

6-phosphogluconate dehydrogenase, decarboxylating (Homo sapiens), sequence (P52209 whole entry, looked up): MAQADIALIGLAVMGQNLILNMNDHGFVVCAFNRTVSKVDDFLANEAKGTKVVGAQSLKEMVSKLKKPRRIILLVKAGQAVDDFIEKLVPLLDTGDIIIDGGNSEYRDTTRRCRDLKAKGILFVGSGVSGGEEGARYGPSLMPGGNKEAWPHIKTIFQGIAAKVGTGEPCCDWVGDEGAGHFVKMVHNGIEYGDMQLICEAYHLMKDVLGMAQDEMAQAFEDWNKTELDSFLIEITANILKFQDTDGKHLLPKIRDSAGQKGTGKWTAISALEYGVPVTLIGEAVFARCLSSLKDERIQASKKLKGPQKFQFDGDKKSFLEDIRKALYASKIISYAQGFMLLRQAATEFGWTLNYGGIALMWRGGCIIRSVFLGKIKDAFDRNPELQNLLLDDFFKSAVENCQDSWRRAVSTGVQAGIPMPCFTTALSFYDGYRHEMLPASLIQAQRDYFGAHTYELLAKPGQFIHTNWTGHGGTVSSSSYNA

As for `CCOP(=S)(OCC)Oc1cc(C)nc(C(C)C)n1`, the nuclear beta-catenin stimulation was -0.5% (inactive) in assay [1] (at 10 µM) and 0.1% in assay [1] (stimulation, at 2 µM). Moreover, in assay [2], the insulin secretion stimulation was 0.4% (inactive). The viability decrease in [3] was -71.8% (inactive). The tube area decrease in [4] is 0.2% (inactive). Also, the GLP1 secretion stimulation in assay [5] is -1.4% (inactive). In addition, the inhibition of viability in assay [6] is 11.6% (inactive). For the same molecule, the viability decrease (inhibition) in assay [7] was 34% (inactive); in assay [8] it was 2.6% (inactive). In assay [9], the inhibition – broadly, the change of the read-out against control, counted positive when it falls – was -22.8% (inactive). The red/green cell ratio (normalised) in [10] was 1 (inactive). Besides, the normalised cell number in [10] (setting [21]) and in assay [10] (setting [22]) was 1 each time. Besides, the activity remaining in [11] was 77.6% (inactive). Besides, the fold change in assay [12] (stronger effect = lower value) is 0.932 (inactive); in assay [12] (setting [23]), 1.33. For the same molecule, the cell count was 9160 in [12] (setting [24]) and 9830 in [12] (setting [25]). In addition, the remaining NAD in assay [13] is 10 nM (inactive).
With `O=c1oc2ccccc2c(O)c1Cc1c(O)c2ccccc2oc1=O`, the score in assay [14] was found to be 0.69. Moreover, the cytochrome c release ratio in assay [15] was found to be 0.7. The same molecule came in with an inhibition of aggregation in assay [16] of 42.1%. Also, in assay [17], the parasite load remaining was 87.2% (inactive) and 95.3% (inactive) and 51.7% (inactive). Further, the viability (in general, the share of living cells, or the viability signal relative to a control) in assay [17] is 97.7% and 68.2% and 89.1%. The nuclear beta-catenin stimulation in [1] (at 10 µM) is -0.1% (inactive); in assay [1] (stimulation, at 2 µM), -2.5%. Further, the insulin secretion stimulation in assay [2] was -1% (inactive). Moreover, the viability decrease in [3] was 97.6% (active). In assay [4], the tube area decrease is 26% (inactive). The GLP1 secretion stimulation in [5] is -3.4% (inactive). Besides, the inhibition of viability in assay [6] is 90.5% (active). For the same molecule, the figures for the viability decrease (inhibition) in [7] and in [8] were 107% (active) and 92.1% (active), respectively. Moreover, the inhibition in assay [9] is -29.3% (inactive). Moreover, in assay [10], the red/green cell ratio (normalised) was 0.99 (inactive). In addition, the normalised cell number in assay [10] (setting [21]) was 1.34; in [10] (setting [22]), 1.32. Besides, the activity remaining in [11] is 120% (inactive). For the same molecule, the fold change in assay [12] (stronger effect = lower value) is 0.822 (inactive) and 0.882 (inactive) and 0.865 (inactive); in [12] (setting [23]) it was 1.17 and 1.33 and 1.22. In addition, the cell count in assay [12] (setting [24]) was 8510 and 8000 and 10400; in assay [12] (setting [25]), 10300 and 9060 and 12000. In addition, the z-score in assay [18] (setting [26]) was -0.183 (inactive) and 0.389 (inactive); in [18] (setting [27]), -0.295 and 0.839. In assay [13], the remaining NAD is 10 nM (inactive). In addition, in [19], the luciferase signal was 28 AU (inactive).
With `N[C@@H]1C[C@H]1c1ccccc1`, in assay [17], the parasite load remaining is 105% (inactive). In [17], this molecule yielded a viability of 90.9%. Besides, the nuclear beta-catenin stimulation in assay [1] (at 10 µM) was 1.6% (inactive); in assay [1] (stimulation, at 2 µM) it was 2.1%. Also, the insulin secretion stimulation in assay [2] is 0.5% (active). In [3], the viability decrease was -2.2% (inactive). Also, the tube area decrease in assay [4] was -22.1% (inactive). Besides, the GLP1 secretion stimulation in assay [5] was 3.6% (inactive). Moreover, the inhibition of viability in assay [6] is 19.4% (inactive). The viability decrease (inhibition) was 10% (inactive) in assay [7] and -5.6% (inactive) in assay [8]. Moreover, in assay [9], the inhibition is -7.3% (inactive) and 0.348% (inactive). In addition, the fold change is 0.966 (inactive) in assay [12] (stronger effect = lower value, cell number ratio, induced over uninduced) and 1.35 in assay [12] (setting [23]). The values for the cell count in assay [12] (setting [24]) and in [12] (setting [25]) were 9350 and 9680, respectively. In addition, in [19], the luciferase signal is 36 AU (inactive). Also, in assay [20], the z-score was 0.32 (inactive).
Regarding `Cc1cccc(C)c1NC1=NCCCS1`, the score in assay [14] came out at 1.34. For the same molecule, in assay [15], the cytochrome c release ratio is 0.7. This molecule showed an inhibition of aggregation in [16] of 87.3%. In addition, the nuclear beta-catenin stimulation in assay [1] (at 10 µM) was 0.7% (inactive); in [1] (stimulation, at 2 µM) it was 1.8%. Further, in assay [2], the insulin secretion stimulation is 3.2% (inactive). The viability decrease in [3] was -8.6% (inactive). The tube area decrease in [4] was -3.5% (inactive). In addition, the GLP1 secretion stimulation in assay [5] is 1.7% (inactive). Further, the inhibition of viability in [6] was 10.6% (inactive). Further, the viability decrease (inhibition) in assay [7] was -13.1% (inactive); in [8] it was 2.9% (inactive). In addition, the inhibition in [9] is -17.7% (inactive). In addition, in [10], the red/green cell ratio (normalised) was 1.15 (inactive). The values for the normalised cell number in [10] (setting [21]) and in [10] (setting [22]) were 1.1 and 1.27, respectively. Further, the activity remaining in assay [11] was 116% (inactive). The z-score was -0.333 (inactive) and 0.534 (inactive) and -0.793 (inactive) in assay [18] (setting [26]); -0.0574 and -0.344 and 0.356 in assay [18] (setting [27]); 0.22 (inactive) and 0.48 (inactive) in assay [20]. Besides, the remaining NAD in [13] was 10 nM (inactive). For the same molecule, in assay [19], the luciferase signal is 36 AU (inactive).
